Compound activity (PubChem)
This excerpt belongs to a sample that is enriched for hits.
STK33 inh – STK33 kinase inhibitors, primary screen, biochemical, luminescence, ADP-Glo, MBP substrate. inhibition, % at 12.5 µM. 27,000 compounds, 0.44% hits. AID 2322, 2010. Serine/threonine-protein kinase 33 (Homo sapiens), Q9BYT3; in the data active = inhibition above about 20%; inconclusive = no clear call, values can overlap the other calls
Target sequence (Q9BYT3 whole entry, looked up): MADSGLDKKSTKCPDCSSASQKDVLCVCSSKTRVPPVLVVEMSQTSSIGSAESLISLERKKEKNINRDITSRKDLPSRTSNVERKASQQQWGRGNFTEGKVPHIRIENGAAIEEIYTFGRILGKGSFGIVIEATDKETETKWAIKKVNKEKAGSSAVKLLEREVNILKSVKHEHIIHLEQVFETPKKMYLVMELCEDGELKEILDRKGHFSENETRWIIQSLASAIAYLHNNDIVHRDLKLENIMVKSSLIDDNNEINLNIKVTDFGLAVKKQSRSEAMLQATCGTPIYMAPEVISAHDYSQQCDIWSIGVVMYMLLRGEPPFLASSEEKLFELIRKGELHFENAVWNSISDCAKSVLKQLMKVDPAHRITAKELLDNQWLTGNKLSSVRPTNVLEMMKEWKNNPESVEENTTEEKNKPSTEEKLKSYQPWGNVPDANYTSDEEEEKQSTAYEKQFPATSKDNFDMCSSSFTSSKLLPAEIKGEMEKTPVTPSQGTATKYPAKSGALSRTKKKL
PD-1 reverse act – activators reversing PD-1 mediated T-cell inhibition, primary screen, luminescence, primary human CD4 T cells, PD-L1 beads; CellTiter-Glo 96 h; activation, % (test concentration not listed); 29,000 tested, under 10 active; AID 2316, 2010; call rule not given here
NOMO-1 viab – NOMO-1 AML cell viability reduction, primary screen, STK33 inhibitor project, CellTiter-Glo luminescence; NOMO-1 AML viability, 72 h; inhibition, % (no concentration beside the values); 37,000 compounds, 7.5% hits; AID 2330, 2010; in the data active = inhibition above about 80%; inconclusive = no clear call, values can overlap the other calls
Hits are given with their value; 0 = inactive; ? = inconclusive; - = no result shown.

SMILES	STK33 inh	PD-1 reverse act	NOMO-1 viab
COc1ccc(CC(=O)Nc2cccc(-c3nnc(-c4ccc(C)cc4)o3)c2)cc1OC	0	0	122.3
C[C@@H]1CN([C@H](C)CO)C(=O)c2cc(NS(=O)(=O)c3ccc(F)cc3)ccc2O[C@@H]1CN(C)Cc1ccc(C(=O)Nc2ccccc2N)cc1	-	0	108
CC(=O)O[C@@H]1CC[C@@]2(C)C(C[C@@H](OC(C)=O)[C@@]3(C)C4=CC(=O)O[C@@H](c5ccoc5)[C@]4(C)CCC23)C1(C)C (stereo partly specified)	0	-	0
FC(F)(F)c1nnc(Nc2cccnc2)s1	-	0	0
C[C@H]1CN([C@@H](C)CO)C(=O)c2cc(NC(=O)Nc3ccc(C(F)(F)F)cc3)ccc2O[C@H]1CN(C)Cc1ccc2c(c1)OCO2	0	0	106.1
O=C(CSc1nc2c(c(C(F)(F)F)n1)CCc1ccccc1-2)Nc1ccc(Cl)cc1	0	0	0
CS(=O)(=O)N(CC(=O)Nc1cccc([N+](=O)[O-])c1)c1ccc(F)c(Cl)c1	0	-	0
C[C@@H]1CCCCO[C@@H](CN(C)Cc2ccc(Cl)c(Cl)c2)[C@@H](C)CN([C@H](C)CO)C(=O)c2cc(NC(=O)C3CCCCC3)ccc2O1	0	0	114
C[C@H]1CN([C@@H](C)CO)C(=O)c2cc(NC(=O)CCC(F)(F)F)ccc2O[C@@H]1CN(C)Cc1ccc(C(=O)Nc2ccccc2N)cc1	-	0	?
Cc1ccc(N(C(C)C(=O)Nc2ccc(Oc3ccccc3)cc2)S(C)(=O)=O)cc1C (stereo unspecified)	0	0	0
CCN(CC)CCOc1ccccc1	-	0	0
C[C@@H]1CN([C@@H](C)CO)C(=O)Cc2cc(NC(=O)Nc3ccc(C(F)(F)F)cc3)ccc2O[C@@H]1CN(C)Cc1ccc(Oc2ccccc2)cc1	0	0	128
CCCCC/C=C/C=C/C(O)CCCCCCCC(=O)O (stereo unspecified)	0	0	0
Cc1ccc(S(=O)(=O)N2Cc3ccccc3CC2C(=O)Nc2sc3c(c2C#N)CCCC3)cc1 (stereo unspecified)	0	-	0
Oc1c(C(Nc2cccnc2)c2ccc(C(F)(F)F)cc2)ccc2cccnc12 (stereo unspecified)	0	-	109
C[C@H](CO)N1C[C@H](C)[C@@H](CN(C)Cc2ccc(C(=O)Nc3ccccc3N)cc2)Oc2c(NS(=O)(=O)c3ccc(F)cc3)cccc2C1=O	-	0	0
C[C@H]1CN([C@@H](C)CO)C(=O)c2cc(NC(=O)Nc3ccc(F)cc3)ccc2O[C@H]1CN(C)Cc1ccncc1	0	0	100.4
COc1ccc(S(=O)(=O)Nc2ccc3c(c2)CC(=O)N([C@@H](C)CO)C[C@H](C)[C@@H](CN(C)CC2CC2)O3)cc1	0	0	0
C[C@H](CO)N1C[C@H](C)[C@@H](CN(C)Cc2ccc3c(c2)OCO3)Oc2c(NC(=O)CCCCCC(=O)Nc3ccccc3N)cccc2C1=O	-	0	123
COc1cc2c(cc1NC(=O)C(C)Oc1ccccc1C)oc1ccccc12 (stereo unspecified)	0	-	0
CC(Oc1ccccc1)C(=O)Nc1cc([N+](=O)[O-])ccc1O (stereo unspecified)	0	0	0
NC(=O)CN(c1cc(Cl)ccc1Cl)S(=O)(=O)c1ccccc1	0	-	0
COC(=O)COc1cccc(NC(=O)c2ccccc2I)c1	0	-	109.6
COC(=O)c1cc(NC(=O)COc2c(C)cc(C)cc2Cl)cc(C(=O)OC)c1	0	0	0
COc1ccc(N=C(CCCN2C(=O)c3ccccc3C2=O)C2=C(O)CC(C)(C)CC2=O)cc1	-	0	0
SMILES	STK33 inh	PD-1 reverse act	NOMO-1 viab
Cc1ccc2c(CC(=O)Nc3cccc([N+](=O)[O-])c3)coc2c1C	0	0	0
C[C@H]1CN([C@@H](C)CO)C(=O)Cc2cc(NC(=O)Nc3ccccc3)ccc2O[C@H]1CN(C)Cc1ccccc1	0	-	0
O=C(Cn1cnc2ccccc2c1=O)Nc1cccc(C(=O)c2ccccc2)c1	0	0	0
Cc1ccc2nc(S/C=C/C(=O)c3ccccc3)[nH]c2c1	?	0	122.8
C[C@@H]1CN([C@@H](C)CO)C(=O)Cc2cc(NC(=O)NC3CCCCC3)ccc2O[C@@H]1CN(C)Cc1ccncc1	0	0	0
Cc1ccc(NC(=S)NC(=O)C23CC4CCC(CC(C4)C2)C3)cc1	-	0	0
C[C@H](CO)N1C[C@H](C)[C@H](CN(C)Cc2ccc(Cl)c(Cl)c2)Oc2ccc(NC(=O)Nc3ccc4c(c3)OCO4)cc2CC1=O	-	-	93.9
C[C@@H]1CN([C@H](C)CO)C(=O)Cc2cc(NC(=O)NC3CCCCC3)ccc2O[C@@H]1CN(C)S(=O)(=O)c1ccc(Cl)cc1	0	0	0
Cc1ccc2nc(-c3cccnc3)cc(C(=O)Nc3ccc(S(=O)(=O)NC(C)(C)C)cc3)c2c1	0	-	0
COc1cc2c(cc1NC(=O)COc1ccc(Br)cc1Cl)oc1ccccc12	0	0	128
COc1ccc(-c2cc(=O)[nH]c(SCC(=O)Nc3ccc(Br)cc3)n2)cc1	0	0	0
Cc1cc(OCCCC(=O)Nc2sc3c(c2C#N)CCCC3)cc(C)c1Cl	0	0	0
C[C@H](CO)N1C[C@H](C)[C@H](CN(C)Cc2ccc3c(c2)OCO3)Oc2c(NC(=O)Nc3cccc4ccccc34)cccc2C1=O	-	0	0
O=C(O)c1nn(-c2ccccc2)c2c1CCc1occc1-2	-	0	0
C[C@@H]1CN([C@@H](C)CO)C(=O)Cc2cc(NC(=O)Nc3ccc(F)cc3)ccc2O[C@@H]1CN(C)Cc1ccc(Cl)c(Cl)c1	0	0	102.7
O=C(CSC1CC(=O)N(c2cccc(Cl)c2)C1=O)Nc1ccc(Br)cc1 (stereo unspecified)	0	-	-
O=[N+]([O-])c1cc(C(F)(F)F)ccc1NCCNS(=O)(=O)c1ccc(Br)cc1	0	0	0
O=C(Cn1c2ccccc2n2nc(-c3cccs3)nc12)c1ccc(Cl)cc1	0	0	115
Cc1ccc(C)c(NC(=O)CSc2nc(-c3ccccc3)cc(C(F)(F)F)n2)c1	0	-	0
O=C(Nc1cc(-c2ccc(Cl)cc2)[nH]n1)C1Cc2ccccc2C1	-	0	0
C[C@@H]1CN([C@H](C)CO)C(=O)Cc2cc(NC(=O)Nc3ccc(F)cc3)ccc2O[C@H]1CN(C)Cc1ccc(C(F)(F)F)cc1	0	-	116
CC(=O)O[C@@H]1CC2C(C)(C)CCC[C@]2(C)C2CC[C@]3(C)C(=CC(=O)O[C@H]3c3ccoc3)[C@@]21C (stereo partly specified)	0	-	99
C[C@H]1CN([C@@H](C)CO)C(=O)c2cccc(NS(C)(=O)=O)c2O[C@H]1CN(C)Cc1ccc(C(=O)Nc2ccccc2N)cc1	-	0	0
C[C@H](CO)N1C[C@H](C)[C@@H](CN(C)Cc2ccc(-c3ccccc3)cc2)Oc2ccc(NC(=O)Nc3ccc(C(F)(F)F)cc3)cc2C1=O	-	0	122
O=C(CSc1nc2ccccc2s1)Nc1ccc(I)cc1	0	0	0
SMILES	STK33 inh	PD-1 reverse act	NOMO-1 viab
C[C@H](CO)N1C[C@H](C)[C@@H](CN(C)S(C)(=O)=O)Oc2c(NC(=O)CCCCCC(=O)Nc3ccccc3N)cccc2C1=O	-	0	0
Cc1cccc(-n2c(SCC(=O)Nc3ccc(Br)cc3F)nnc2-c2ccccc2)c1	0	0	?
CC1=Nc2ccc(Br)cc2C(c2ccccc2)N1CC(=O)NN (stereo unspecified)	-	0	0
COc1ccc(NC(=O)Nc2ccc3c(c2)C(=O)N([C@H](C)CO)C[C@H](C)[C@H](CN(C)Cc2ccncc2)OCCCC[C@@H](C)O3)cc1	0	0	0
COc1ccc(-c2nnc(SCC(=O)Nc3cc(Cl)c(Cl)cc3Cl)n2C)cc1	0	0	0
C[C@@H]1CN([C@H](C)CO)C(=O)c2cc(NC(=O)Nc3ccc(C(F)(F)F)cc3)ccc2O[C@@H]1CN(C)S(=O)(=O)c1ccccc1	-	0	0
O=C(c1ccccc1)N1CN(C2CCCCC2)Cc2c1sc1c2CCCC1	-	0	116
COc1ccc(OC)c(NC(=O)CSc2nnnn2-c2ccccc2)c1	0	0	0
Cc1c(NC(=S)NCCc2c[nH]c3ccccc23)c(=O)n(-c2ccccc2)n1C	0	0	0
C[C@@H]1CN([C@H](C)CO)C(=O)c2cc(NC(=O)Nc3ccc(C(F)(F)F)cc3)ccc2O[C@H]1CN(C)Cc1ccc(-c2ccccc2)cc1	-	0	126
C[C@@H]1CN([C@H](C)CO)C(=O)c2cccc(NC(=O)Nc3ccc(F)cc3)c2O[C@H]1CN(C)Cc1ccc(-c2ccccc2)cc1	-	0	?
C[C@@H]1CN([C@@H](C)CO)C(=O)c2cccc(NS(=O)(=O)c3ccc(F)cc3)c2O[C@H]1CN(C)Cc1ccc(C(=O)Nc2ccccc2N)cc1	-	0	0
